# Inconclusive results are not listed. Activity calls are given as the source filed them. Rule for the calls, unless noted: active = hit-call score of the fitted dose curve at least 0.9, where 1 is the maximum; inconclusive = response in the unintended direction; inactive = score below 0.9.
# Experiments:
# [1] = target: rat Opioid Receptor, Non-selective Binding, Oprm1 (gene 25601) (UniProt P33535); assay: NVS_GPCR_rOpiate_NonSelective: NovaScreen (NVS) G Protein-Coupled Receptor Assay for rat Opioid Receptor, Non-selective Binding (AID 2283318)
# How it was run: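 Rat forebrain membranes, cell-free radioligand binding with filter-based scintillation counting, read 1.5 h after dosing. Primary screen in duplicate at 25 uM; actives retested in concentration series. Loss of signal versus DMSO baseline scored.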
# [2] = target: human Peripheral-type Benzodiazepine Receptor (PBR), TSPO (gene 706) (UniProt P30536); assay: NVS_MP_hPBR: NovaScreen (NVS) Membrane Protein Assay for human Peripheral-type Benzodiazepine Receptor (PBR) (AID 2283331);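 note: hits reduce radioligand binding relative to DMSO baseline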
# Chain of human Peripheral-type Benzodiazepine Receptor (PBR), TSPO (gene 706) (P30536 whole entry, looked up): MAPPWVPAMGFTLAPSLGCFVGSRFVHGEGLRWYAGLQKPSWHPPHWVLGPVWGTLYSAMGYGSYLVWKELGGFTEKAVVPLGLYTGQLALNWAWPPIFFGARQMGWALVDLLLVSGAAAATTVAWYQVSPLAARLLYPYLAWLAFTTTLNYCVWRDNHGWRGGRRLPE
# How it was run: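 Radioligand displacement on human colonic cell membranes, 1 h incubation; bound radioactivity by filtration and scintillation counting. Primary screen in duplicate at 25 uM single concentration, actives followed up in concentration series; loss of binding versus DMSO.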
# [3] = target: rat Peripheral-type Benzodiazepine Receptor (PBR), Tspo (gene 24230) (UniProt P16257); assay: NVS_MP_rPBR: NovaScreen (NVS) Membrane Protein Assay for rat Peripheral-type Benzodiazepine Receptor (PBR) (AID 2283335)
# Chain of rat Peripheral-type Benzodiazepine Receptor (PBR), Tspo (gene 24230) (P16257 whole entry, looked up): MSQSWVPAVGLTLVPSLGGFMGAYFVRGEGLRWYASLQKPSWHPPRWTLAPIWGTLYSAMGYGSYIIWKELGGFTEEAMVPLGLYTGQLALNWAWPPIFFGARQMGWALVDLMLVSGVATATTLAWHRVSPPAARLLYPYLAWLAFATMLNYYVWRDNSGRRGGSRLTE
# How it was run: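 Rat kidney membranes; radioligand binding with displacement, filter-based scintillation counting, 1 h incubation. Primary screen in duplicate at 25 uM, actives followed in concentration series; loss of binding vs DMSO.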
# [4] = target: rat Neonicotinoid receptor (NNR), Chrna7 (gene 25302) (UniProt Q05941); assay: NVS_LGIC_rNNR_BungSens: NovaScreen (NVS) Ligand-Gated Ion Channel Assay for rat Neonicotinoid receptor (NNR) (AID 2283315)
# Chain of rat Neonicotinoid receptor (NNR), Chrna7 (gene 25302) (Q05941 whole entry, looked up): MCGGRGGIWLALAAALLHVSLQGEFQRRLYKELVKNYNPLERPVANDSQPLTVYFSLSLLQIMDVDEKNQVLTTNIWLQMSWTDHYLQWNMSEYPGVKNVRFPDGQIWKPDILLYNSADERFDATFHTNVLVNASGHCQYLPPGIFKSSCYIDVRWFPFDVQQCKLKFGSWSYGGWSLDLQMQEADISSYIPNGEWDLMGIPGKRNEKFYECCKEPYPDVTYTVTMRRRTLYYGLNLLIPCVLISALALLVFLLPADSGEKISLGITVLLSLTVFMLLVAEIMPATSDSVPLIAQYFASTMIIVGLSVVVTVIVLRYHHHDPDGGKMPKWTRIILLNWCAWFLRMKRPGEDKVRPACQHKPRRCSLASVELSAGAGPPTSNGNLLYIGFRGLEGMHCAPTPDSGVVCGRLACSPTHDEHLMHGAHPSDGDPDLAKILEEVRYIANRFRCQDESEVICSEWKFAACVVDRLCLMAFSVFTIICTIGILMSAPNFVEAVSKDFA
# How it was run: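 Radioligand displacement binding on rat cortical membranes, 2.5 h incubation, filtration and scintillation counting. Loss of specific binding fitted relative to DMSO.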
# NCBI gene 24521 = assay: NVS_IC_rKATPCh: NovaScreen (NVS) Ion Channel Assay for rat Potassium Channel, ATP-Sensitive (KATPCh) (AID 2283319)
# How it was run: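 Rat cortical membranes; radioligand binding at ATP-sensitive K channel site, filter-based scintillation counting 2 h after dosing. Single-point duplicate screen at 25 uM, hits rerun in concentration-response up to 50 uM; loss of signal versus DMSO.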
# [5] = target: Small conductance calcium-activated potassium channel protein 1 (Rattus norvegicus) (UniProt P70606); assay: NVS_IC_rKCaCh: NovaScreen (NVS) Ion Channel Assay for rat Potassium Channel, Ca2+ Act., VI (KCaCh) (AID 2283336)
# How it was run: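 Radioligand binding to rat forebrain membranes, cell-free, read 1 hour after dosing by filter-based scintillation counting. Compounds first run in duplicate at 25 uM, actives then in concentration series; loss of signal vs DMSO indicates displacement.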
# [6] = target: Sodium channel protein type 1 subunit alpha (Rattus norvegicus) (UniProt P04774); assay: NVS_IC_rNaCh_site2: NovaScreen (NVS) Ion Channel Assay for rat Sodium Channel, Site 2 (NaCh) (AID 2283322);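 note: hit means loss of radioligand binding signal relative to DMSO so AC50 marks displacement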
# How it was run: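 Membranes: rat forebrain. Format: competitive radioligand displacement, filter separation, scintillation readout, 1 h exposure. Primary screen in duplicate at 25 uM; actives retested in concentration series.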
# [7] = target: Voltage-gated inwardly rectifying potassium channel KCNH2 (Homo sapiens) (UniProt Q12809); assay: NVS_IC_hKhERGCh: NovaScreen (NVS) Ion Channel Assay for human Potassium Channel ERG (KhERGCh) (AID 2283333)
# Chain of Voltage-gated inwardly rectifying potassium channel KCNH2 (Homo sapiens) (Q12809 whole entry, looked up): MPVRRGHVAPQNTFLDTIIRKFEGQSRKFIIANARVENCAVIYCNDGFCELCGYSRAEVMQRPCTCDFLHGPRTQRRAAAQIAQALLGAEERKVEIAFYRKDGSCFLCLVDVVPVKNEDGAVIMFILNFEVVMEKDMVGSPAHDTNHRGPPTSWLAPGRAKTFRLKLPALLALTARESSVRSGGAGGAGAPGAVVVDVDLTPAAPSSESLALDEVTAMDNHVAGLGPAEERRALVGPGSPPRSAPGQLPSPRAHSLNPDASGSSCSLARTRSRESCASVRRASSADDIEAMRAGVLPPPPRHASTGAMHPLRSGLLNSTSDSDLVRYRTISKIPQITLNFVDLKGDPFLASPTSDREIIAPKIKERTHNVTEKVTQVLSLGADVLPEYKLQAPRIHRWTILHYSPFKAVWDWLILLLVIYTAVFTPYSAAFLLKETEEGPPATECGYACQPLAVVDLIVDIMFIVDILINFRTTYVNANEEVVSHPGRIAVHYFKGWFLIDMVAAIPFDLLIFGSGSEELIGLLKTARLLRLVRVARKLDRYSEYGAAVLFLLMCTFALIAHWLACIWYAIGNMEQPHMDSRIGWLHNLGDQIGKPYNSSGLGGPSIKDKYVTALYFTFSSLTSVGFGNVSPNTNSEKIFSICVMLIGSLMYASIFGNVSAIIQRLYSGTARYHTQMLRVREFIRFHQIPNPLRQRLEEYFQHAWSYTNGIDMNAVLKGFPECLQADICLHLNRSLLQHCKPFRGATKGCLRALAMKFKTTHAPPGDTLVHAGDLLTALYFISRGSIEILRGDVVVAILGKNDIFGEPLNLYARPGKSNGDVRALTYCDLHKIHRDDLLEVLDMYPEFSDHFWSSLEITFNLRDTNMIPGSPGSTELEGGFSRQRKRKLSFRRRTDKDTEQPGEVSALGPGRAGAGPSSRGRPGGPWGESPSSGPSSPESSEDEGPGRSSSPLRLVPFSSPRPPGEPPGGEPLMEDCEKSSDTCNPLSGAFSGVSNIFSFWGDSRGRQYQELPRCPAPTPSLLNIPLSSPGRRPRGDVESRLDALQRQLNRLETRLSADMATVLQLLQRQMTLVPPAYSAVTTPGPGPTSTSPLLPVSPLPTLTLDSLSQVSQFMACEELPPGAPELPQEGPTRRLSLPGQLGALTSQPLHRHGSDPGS
# How it was run: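 Cell-free radioligand competition binding on hERG protein extracted from CHO cells, read by filter-based scintillation counting 0.75 h after dosing. Primary screen at 25 uM in duplicate, actives followed in concentration series. Signal loss fitted versus DMSO.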
# [8] = target: human Androgen Receptor (AR), AR (gene 367) (UniProt P10275); assay: NVS_NR_hAR: NovaScreen (NVS) Nuclear Receptor Binding Assay for human Androgen Receptor (AR) (AID 2283332)
# Chain of human Androgen Receptor (AR), AR (gene 367) (P10275 whole entry, looked up): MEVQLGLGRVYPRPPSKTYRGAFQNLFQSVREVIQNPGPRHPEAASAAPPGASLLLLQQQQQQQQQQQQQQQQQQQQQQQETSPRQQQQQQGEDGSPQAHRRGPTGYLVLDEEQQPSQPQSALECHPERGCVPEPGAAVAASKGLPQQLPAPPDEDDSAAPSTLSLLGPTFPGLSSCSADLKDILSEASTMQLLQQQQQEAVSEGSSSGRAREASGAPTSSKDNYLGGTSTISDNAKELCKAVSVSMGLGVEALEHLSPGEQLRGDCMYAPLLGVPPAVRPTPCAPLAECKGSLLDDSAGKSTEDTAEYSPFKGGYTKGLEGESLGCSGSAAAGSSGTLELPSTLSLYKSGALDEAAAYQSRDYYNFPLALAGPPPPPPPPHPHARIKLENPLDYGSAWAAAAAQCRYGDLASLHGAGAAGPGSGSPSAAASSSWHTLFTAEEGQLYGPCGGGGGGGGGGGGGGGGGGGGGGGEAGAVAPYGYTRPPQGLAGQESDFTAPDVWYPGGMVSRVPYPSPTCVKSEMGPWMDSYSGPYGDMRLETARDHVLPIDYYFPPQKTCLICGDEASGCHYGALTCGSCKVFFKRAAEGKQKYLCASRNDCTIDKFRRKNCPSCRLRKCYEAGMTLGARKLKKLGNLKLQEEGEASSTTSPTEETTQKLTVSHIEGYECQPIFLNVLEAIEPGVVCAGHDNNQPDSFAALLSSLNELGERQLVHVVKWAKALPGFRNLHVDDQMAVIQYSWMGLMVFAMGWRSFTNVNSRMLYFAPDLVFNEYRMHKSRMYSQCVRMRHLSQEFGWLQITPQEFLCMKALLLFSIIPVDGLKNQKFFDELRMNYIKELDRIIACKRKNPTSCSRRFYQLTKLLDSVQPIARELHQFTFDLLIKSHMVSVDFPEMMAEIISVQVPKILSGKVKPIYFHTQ
# How it was run: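 LnCAP cell-free extract; radioligand displacement read by scintillation counting after 20 h. Primary screen single concentration 25 uM in duplicate, actives then run as concentration series; loss-of-signal fitted relative to DMSO baseline.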
# [9] = target: rat Oxytocin Receptor (OXT), Oxtr (gene 25342) (UniProt P70536); assay: NVS_GPCR_rOXT: NovaScreen (NVS) G Protein-Coupled Receptor Assay for rat Oxytocin Receptor (OXT) (AID 2283330)
# How it was run: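 Radioligand displacement on rat uterine membranes, 1 h incubation, filter-based scintillation counting. Chemicals were screened in duplicate at 25 uM, and those passing threshold were retested in concentration-response up to 50 uM. Loss of binding was fitted versus DMSO.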
# [10] = target: rat Glutamate, AMPA Site (AMPA), Gria1 (gene 50592) (UniProt P19490); assay: NVS_LGIC_rAMPA: NovaScreen (NVS) Ligand-Gated Ion Channel Assay for rat Glutamate, AMPA Site (AMPA) (AID 2283324)
# Chain of rat Glutamate, AMPA Site (AMPA), Gria1 (gene 50592) (P19490 whole entry, looked up): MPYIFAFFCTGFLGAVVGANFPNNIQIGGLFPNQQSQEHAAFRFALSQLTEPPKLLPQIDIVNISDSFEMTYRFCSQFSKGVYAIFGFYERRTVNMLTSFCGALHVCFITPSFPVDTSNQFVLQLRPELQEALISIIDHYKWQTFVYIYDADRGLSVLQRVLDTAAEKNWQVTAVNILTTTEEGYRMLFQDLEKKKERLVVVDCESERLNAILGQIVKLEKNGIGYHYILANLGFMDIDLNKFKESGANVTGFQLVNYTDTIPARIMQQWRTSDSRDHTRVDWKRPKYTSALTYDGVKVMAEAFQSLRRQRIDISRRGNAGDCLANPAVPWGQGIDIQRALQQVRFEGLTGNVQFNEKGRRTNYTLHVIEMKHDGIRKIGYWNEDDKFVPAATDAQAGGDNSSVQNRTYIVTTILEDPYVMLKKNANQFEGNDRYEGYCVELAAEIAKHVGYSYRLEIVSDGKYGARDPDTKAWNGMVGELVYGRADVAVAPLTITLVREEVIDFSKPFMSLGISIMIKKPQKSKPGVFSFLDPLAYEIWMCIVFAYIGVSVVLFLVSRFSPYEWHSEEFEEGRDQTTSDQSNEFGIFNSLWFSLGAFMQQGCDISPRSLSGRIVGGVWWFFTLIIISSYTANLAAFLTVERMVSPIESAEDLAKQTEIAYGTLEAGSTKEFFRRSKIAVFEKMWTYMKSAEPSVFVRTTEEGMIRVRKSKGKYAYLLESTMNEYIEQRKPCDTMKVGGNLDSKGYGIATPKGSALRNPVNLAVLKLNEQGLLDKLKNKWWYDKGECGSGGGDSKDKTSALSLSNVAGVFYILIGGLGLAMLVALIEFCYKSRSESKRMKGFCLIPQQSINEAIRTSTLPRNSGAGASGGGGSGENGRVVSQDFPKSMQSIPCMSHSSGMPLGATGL
# How it was run: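 Rat forebrain membranes; radioligand binding read 1 h after dosing by filtration and scintillation counting. Duplicate single-point screen at 25 uM, then concentration-response to 50 uM for threshold hits (e.g. 30% inhibition); loss of signal vs DMSO.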
# [11] = target: rat Thyrotropin Releasing Hormone Receptor (TRH), Trhr (gene 25570) (UniProt Q01717); assay: NVS_GPCR_rTRH: NovaScreen (NVS) G Protein-Coupled Receptor Assay for rat Thyrotropin Releasing Hormone Receptor (TRH) (AID 2283329);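 note: hit means lower bound tracer signal versus DMSO baseline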
# Chain of rat Thyrotropin Releasing Hormone Receptor (TRH), Trhr (gene 25570) (Q01717 whole entry, looked up): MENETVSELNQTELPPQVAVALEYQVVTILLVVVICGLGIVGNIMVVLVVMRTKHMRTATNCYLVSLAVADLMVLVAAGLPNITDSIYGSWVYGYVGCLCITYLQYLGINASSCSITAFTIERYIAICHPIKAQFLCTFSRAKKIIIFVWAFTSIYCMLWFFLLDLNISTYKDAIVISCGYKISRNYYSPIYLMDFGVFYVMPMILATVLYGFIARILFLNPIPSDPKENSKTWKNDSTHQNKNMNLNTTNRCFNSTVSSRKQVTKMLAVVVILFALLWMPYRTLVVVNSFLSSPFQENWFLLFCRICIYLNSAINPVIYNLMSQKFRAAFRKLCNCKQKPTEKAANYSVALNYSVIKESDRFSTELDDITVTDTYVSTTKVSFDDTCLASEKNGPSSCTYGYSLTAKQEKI
# How it was run: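 Competitive radioligand binding on rat forebrain membrane preparations, with filtration and scintillation readout after 4 h. Primary testing in duplicate at 25 uM; actives confirmed in concentration-response. DMSO defined baseline.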
# [12] = target: human Serotonin, 5-Hydroxytryptamine Receptor 3 (5HT3), HTR3A (gene 3359) (UniProt P46098); assay: NVS_LGIC_h5HT3: NovaScreen (NVS) Ligand-Gated Ion Channel Assay for human Serotonin, 5-Hydroxytryptamine Receptor 3 (5HT3) (AID 2283325)
# How it was run: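 Radioligand displacement binding to human 5-HT3 from HEK293 membranes, read by filter-based scintillation counting after 1 h. Screen at 25 uM in duplicate; chemicals passing threshold were retested in concentration-response up to 50 uM.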
# [13] = target: Glutamate receptor ionotropic, kainate 1 (Rattus norvegicus) (UniProt P22756); assay: NVS_IC_rKAR: NovaScreen (NVS) Ion Channel Assay for rat Kainic Acid Receptors (KAR) (AID 2283334; active = hit-call score of the fitted dose curve at least 0.9, where 1 is the maximum; inactive = score below 0.9)
# How it was run: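 Radioligand displacement binding using rat forebrain membranes, 1 h incubation, filter-based scintillation counting. Screened in duplicate at 25 uM, with actives retested in concentration-response up to 50 uM; fitted against DMSO.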
# [14] = target: bovine Gamma-Aminobutyric Acid Type A Receptor BDZ, alpha 5 site (GABARa5), GABRA5 (gene 523515) (UniProt Q08E50); assay: NVS_LGIC_bGABARa5: NovaScreen (NVS) Ligand-Gated Ion Channel Assay for bovine Gamma-Aminobutyric Acid Type A Receptor BDZ, alpha 5 site (GABARa5) (AID 2283323)
# Chain of bovine Gamma-Aminobutyric Acid Type A Receptor BDZ, alpha 5 site (GABARa5), GABRA5 (gene 523515) (Q08E50 whole entry, looked up): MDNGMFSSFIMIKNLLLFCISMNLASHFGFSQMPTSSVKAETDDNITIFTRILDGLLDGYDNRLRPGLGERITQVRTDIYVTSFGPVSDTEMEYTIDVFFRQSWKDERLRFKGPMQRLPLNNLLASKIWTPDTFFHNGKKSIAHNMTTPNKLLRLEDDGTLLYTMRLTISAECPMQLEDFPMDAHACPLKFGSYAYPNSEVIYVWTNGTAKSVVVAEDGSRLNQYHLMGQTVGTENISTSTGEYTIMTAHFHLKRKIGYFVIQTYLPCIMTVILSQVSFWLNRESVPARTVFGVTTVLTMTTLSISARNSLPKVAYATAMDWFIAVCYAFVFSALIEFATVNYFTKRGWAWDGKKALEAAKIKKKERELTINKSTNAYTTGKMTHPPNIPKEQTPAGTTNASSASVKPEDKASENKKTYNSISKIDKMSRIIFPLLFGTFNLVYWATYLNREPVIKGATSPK
# How it was run: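 Radioligand competitive displacement binding on bovine hippocampal membranes, read 1 hr after dosing by filter-based scintillation counting. Primary screen at 25 uM in duplicate; actives (e.g. ≥30% inhibition) then run in concentration-response up to 50 uM.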
structure (smiles),measurement,setting,value
CCc1cccc(C)c1N(C(=O)CCl)C(C)COC (stereo not drawn),AC50,[1],14.7 µM (active)
same,AC50,[2],9.23 µM (active)
same,AC50,[3],8.9 µM (active)
Cc1ccn2nc(S(=O)(=O)Nc3c(F)cccc3F)nc2n1,outcome,[4],inactive
CNC(=O)ON=C(SC)C(=O)N(C)C,outcome,NCBI gene 24521,inactive
same,outcome,[2],inactive
same,outcome,[3],inactive
CN(C)C(=O)Nc1cccc(C(F)(F)F)c1,AC50,NCBI gene 24521,10.9 µM (active)
same,AC50,[2],17.9 µM (active)
same,AC50,[3],10.8 µM (active)
same,outcome,[5],inactive
CCCOc1nn(C(=O)NS(=O)(=O)c2ccccc2C(=O)OC)c(=O)n1C,outcome,[4],inactive
CCOP(=S)(Oc1cnc(C(C)(C)C)nc1)OC(C)C (stereo not drawn),outcome,[2],inactive
same,outcome,[3],inactive
CSc1nc(NC(C)C)nc(NC(C)C)n1,AC50,[6],11.9 µM (active)
same,AC50,[7],6.4 µM (active)
C=C(C)[C@H]1Cc2c(ccc3c2O[C@@H]2COc4cc(OC)c(OC)cc4[C@@H]2C3=O)O1,outcome,[2],inactive
same,outcome,[8],inactive
same,AC50,[3],4.23 µM (active)
Cc1cc(C2CC2)nc(Nc2ccccc2)n1,AC50,[6],9.68 µM (active)
same,AC50,[2],25 µM (active)
same,AC50,[3],7.55 µM (active)
CNc1cnn(-c2cccc(C(F)(F)F)c2)c(=O)c1Cl,outcome,[9],inactive
same,AC50,[2],5.75 µM (active)
same,AC50,[3],4.99 µM (active)
CCCCN(CC)c1c([N+](=O)[O-])cc(C(F)(F)F)cc1[N+](=O)[O-],outcome,[2],inactive
same,outcome,[3],inactive
CCC(=NOC/C=C/Cl)C1=C(O)CC(C2CCOCC2)CC1=O (stereo not drawn),outcome,[2],inactive
same,outcome,[3],inactive
S=C1NCCN1,outcome,[10],inactive
same,outcome,[2],inactive
CCC(=O)Nc1ccc(Cl)c(Cl)c1,outcome,[6],inactive
same,outcome,[11],inactive
same,AC50,[2],15.6 µM (active)
same,AC50,[8],8.41 µM (active)
same,AC50,[3],9.5 µM (active)
CCOP(=S)(OCC)Oc1cc(C)nc(C(C)C)n1,outcome,[2],inactive
same,AC50,[3],1.3 µM (active)
C#CCC1=C(C)C(OC(=O)C2C(C=C(C)C)C2(C)C)CC1=O (stereo not drawn),outcome,[12],inactive
same,outcome,[2],inactive
same,AC50,[3],20 µM (active)
Nc1c(Cl)cc([N+](=O)[O-])cc1Cl,outcome,[6],inactive
same,outcome,[11],inactive
same,outcome,[2],inactive
CCOP(=S)(OCC)SCCSCC,outcome,[2],inactive
same,AC50,[3],17.9 µM (active)
C#CC(C)(C)NC(=O)c1cc(Cl)cc(Cl)c1,outcome,[11],inactive
same,AC50,[2],1.47 µM (active)
same,AC50,[3],0.19 µM (active)
CC(C)[C@H](C(=O)O[C@H](C#N)c1cccc(Oc2ccccc2)c1)c1ccc(Cl)cc1,outcome,[2],inactive
CCc1cnc(C2=NC(C)(C(C)C)C(=O)N2)c(C(=O)O)c1 (stereo not drawn),outcome,[11],inactive
CC(C)N(C(=O)SCC(Cl)=C(Cl)Cl)C(C)C,AC50,[3],45.6 µM (active)
COP(=O)(NC(C)=O)SC (stereo not drawn),outcome,[2],inactive
same,outcome,[13],inactive
CC(COc1ccc(Oc2ccccc2)cc1)Oc1ccccn1 (stereo not drawn),outcome,[2],inactive
same,outcome,[3],inactive
CCCSP(=O)(OCC)Oc1ccc(Br)cc1Cl (stereo not drawn),AC50,[2],3.16 µM (active)
same,AC50,[3],0.28 µM (active)
CN(C)[C@@H]1C(=O)C(C(N)=O)=C(O)[C@@]2(O)C(=O)C3=C(O)c4c(O)cccc4[C@@](C)(O)[C@H]3[C@H](O)[C@@H]12,outcome,[10],inactive
same,AC50,[2],12.9 µM (active)
same,outcome,[3],inactive
CC1(C(=O)Nc2ccc(O)c(Cl)c2Cl)CCCCC1,AC50,[2],1.78 µM (active)
same,AC50,[3],0.47 µM (active)
CCOP(=S)(OCC)Oc1ccc([N+](=O)[O-])cc1,outcome,[2],inactive
same,AC50,[3],3.61 µM (active)
CCC(CC)Nc1c([N+](=O)[O-])cc(C)c(C)c1[N+](=O)[O-],outcome,[11],inactive
same,outcome,[2],inactive
same,outcome,[3],inactive
CCCSP(=O)(OCC)SCCC,AC50,[2],17.7 µM (active)
same,outcome,[8],inactive
same,AC50,[3],11.5 µM (active)
CC(C1CC1)C(O)(Cn1cncn1)c1ccc(Cl)cc1 (stereo not drawn),outcome,[6],inactive
same,outcome,[11],inactive
same,outcome,[2],inactive
CNC(=O)ON=C(C)SC,outcome,[2],inactive
O=[N+]([O-])c1cc(C(F)(F)F)c(Cl)c([N+](=O)[O-])c1Nc1ncc(C(F)(F)F)cc1Cl,outcome,[14],inactive
same,outcome,[11],inactive
same,outcome,[7],inactive

# — PubChem BioAssay (EPA / NIEHS)
